MITF inh – inhibitors of human MITF; AlphaScreen MITF homodimerization, bead proximity signal; 650,000 tested, 0.91% active; AID 1259374; inhibition, % at 2.6 µM; in the data active = inhibition above about 50%;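 also: 0% = vehicle wells with protein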
Target sequence (O75030 whole entry, looked up): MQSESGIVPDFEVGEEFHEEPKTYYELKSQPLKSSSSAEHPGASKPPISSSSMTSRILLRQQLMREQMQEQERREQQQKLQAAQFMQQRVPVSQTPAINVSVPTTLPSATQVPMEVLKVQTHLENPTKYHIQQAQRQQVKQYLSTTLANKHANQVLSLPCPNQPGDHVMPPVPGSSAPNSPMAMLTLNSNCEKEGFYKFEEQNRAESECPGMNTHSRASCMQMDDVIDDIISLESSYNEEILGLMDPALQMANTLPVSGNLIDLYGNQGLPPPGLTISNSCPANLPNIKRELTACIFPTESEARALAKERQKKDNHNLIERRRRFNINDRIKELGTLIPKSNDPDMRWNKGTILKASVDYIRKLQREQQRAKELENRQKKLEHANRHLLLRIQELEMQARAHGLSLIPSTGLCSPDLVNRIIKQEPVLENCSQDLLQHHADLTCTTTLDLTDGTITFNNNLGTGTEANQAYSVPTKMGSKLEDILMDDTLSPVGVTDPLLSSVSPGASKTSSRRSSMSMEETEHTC
TEAD-YAP block – TEAD-YAP interaction inhibition | HEK-TIYL cells, TEAD-Gal4/YAP UAS-luciferase luminescence | inhibition, % at 9.12 µM | 640,000 tested, 1.4% active; in the data active = inhibition above about 32%;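 also: 0% = median of test compound wells and 100% = reference inhibitor wells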
GPR151 ag – activators of human GPR151; Q8TDV0; PathHunter beta-arrestin GPR151 cells, luminescence; activation, % at 11.2 µM; 650,000 tested, 1% active; AID 1508602; in the data active = activation above about 4.9%;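 also: 0% = median of compound wells and 100% = cells with positive control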
FBW7 act – activators of human E3 ligase FBW7 | AlphaScreen FBW7–phospho-cyclin E peptide binding, activator screen | normalized activity (activation), % at 26.1 µM | 650,000 tested, 0.13% active; in the data active = normalized activity above about 1.9%;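 also: purified mutant Fbw7 with reduced substrate affinity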
GPR151 confirm – confirmation of human GPR151 activators; activation, % at 11.2 µM; shares compounds with GPR151 ag; 6,700 tested, under 10 active; GPR151 PathHunter beta-arrestin cells, luminescence, 90 min; % of EA-reagent control over plate median; AID 1508609;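 active = mean percent activation across replicates above the confirmation screen cutoff of 4.91%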
GPR119 ag – counter-screen for GPR151 activators: effect on human GPR119; shares compounds with GPR151 ag; GPR119 PathHunter beta-arrestin cells, luminescence, 90 min; 0 = compound-well median, 100 = enzyme-acceptor control; activation, % at 11.2 µM; 6,700 tested, 0.3% active; AID 1508611;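 active = mean percent activation in the counterscreen above 29.09%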;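 also: counterscreen on off-target GPR119 to flag nonselective hits from the GPR151 activator screen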
* hit, by the source's call; · = no result given. An excerpt weighted towards active compounds, which were near 3.5% of everything screened.

SMILES | MITF inh | TEAD-YAP block | GPR151 ag | FBW7 act | GPR151 confirm | GPR119 ag
Cc1ccc(CN2CCN(C(=O)C3CCC3)CC2)cc1 | 6.9 | -3.0 | 5.0* | 0.0 | 0.6 | 8.1
COc1cc(C2NC(=O)c3sc(=S)n(-c4ccccc4)c3N2)ccc1OCc1ccccc1 (centres undefined) | 0.9 | -3.1 | 0.7 | -0.2 | · | ·
N#Cc1ccccc1C(Br)C(Br)C(=O)O (centres undefined) | -2.4 | -5.1 | 6.0* | -0.3 | -0.5 | -8.1
CC1CCCCC1NC(=O)Cn1nc(-c2ccc(Cl)cc2)ccc1=O (centres undefined) | 4.2 | 3.6 | 5.6* | 0.3 | 0.8 | -4.3
Cc1ccc(NC(=O)CO/N=C(\N)c2nonc2N)cc1 | 8.5 | 6.5 | 5.9* | 0.1 | 0.7 | -6.3
CN1CCC(N(C(=O)c2ccc(C(F)(F)F)cc2)C2CCN(C)CC2)CC1 | -4.2 | -7.3 | 6.2* | 0.0 | -0.6 | -12.4
COc1ccccc1NC(=O)CSc1nnc(COc2ccc(C)cc2)n1C | 9.1 | 5.1 | 5.3* | 0.0 | -0.8 | -6.5
COc1ccc(C)cc1-n1cnc2cc(C(=O)O)ccc21 | 3.8 | -3.7 | 7.7* | 0.1 | -0.6 | 2.7
O=C(N/N=C\c1ccc(Br)cc1)c1cc([N+](=O)[O-])cc([N+](=O)[O-])c1 | 2.9 | -2.8 | -0.7 | -0.1 | · | ·
N#Cc1c(NC(=O)CCCN2C(=O)c3ccccc3C2=O)sc2c1CCCCC2 | 8.4 | 9.8 | -0.2 | 0.0 | · | ·
CC(=O)c1ccc(NC(=S)NCC2CCCO2)cc1 (centres undefined) | -9.5 | -28.0 | 5.4* | -0.1 | -0.4 | 4.6
O=C(N/N=C/c1ccc([N+](=O)[O-])cc1)c1ccc(Br)cc1 | 3.5 | -5.4 | 7.8* | -0.2 | 0.9 | -2.0
COc1ccc(S(=O)(=O)N2CCN(CC(=O)c3ccco3)CC2)cc1OC | 7.2 | 2.2 | 12.2* | 0.2 | 0.1 | -0.4
CN(C(=O)CN1C(=O)COc2c1cc(Cl)c1cccnc21)C1CCCCC1 | -5.7 | -5.6 | -0.1 | -0.4 | · | ·
CCCCC(C)(C)[C@H](O)/C=C/[C@H]1C=CC(=O)[C@@H]1C/C=C\CCCC(=O)O | -3.6 | · | 13.0* | · | 1.5 | -0.2
C=CCn1c(SCC(=O)Nc2cccc([N+](=O)[O-])c2)nnc1-c1ccccc1O | -8.4 | 31.3 | 0.9 | 0.0 | · | ·
COc1cc(S(=O)(=O)N(Cc2ccccc2)Cc2cccs2)ccc1-n1cnnn1 | 7.5 | 8.4 | 2.0 | -0.2 | · | ·
COc1cc(C2C(C#N)=C(N)OC3=C2C(=O)CC(C)(C)C3)ccc1OC(C)=O (centres undefined) | -1.7 | 2.0 | 5.3* | -0.2 | 1.2 | 5.5
O=C(NCc1ccccc1)c1c(Cl)nsc1Cl | 11.3 | 10.6 | 0.6 | 0.5 | · | ·
CCOc1cccc(CNn2cnnc2)c1OCc1ccccc1 | 3.1 | 2.2 | 5.5* | 0.0 | 0.9 | 8.9
Cc1ccc(C)n1-c1ccc(Cl)cc1C(=O)O | 69.7* | 7.7 | 7.7* | -1.3 | -1.3 | -8.7
CC(=O)CC1OC(=O)C(Oc2ccccc2)=C1Br (centres undefined) | 1.2 | -0.6 | -0.2 | 0.0 | · | ·
CN1C(=O)CCC12CCN(Cc1c[nH]c3ccccc13)CC2 | 15.0 | -6.6 | 8.1* | 0.2 | 0.0 | -0.7
NS(=O)(=O)c1ccc2nc(NC(=O)c3sc4ccccc4c3Cl)sc2c1 | -8.4 | 5.1 | 0.5 | 0.0 | · | ·
CC1(C)CC(=O)N(CC(=O)N2CCCCC2)c2ccccc2S1 | 8.7 | -5.4 | 5.7* | 0.7 | -0.5 | -2.2
SMILES | MITF inh | TEAD-YAP block | GPR151 ag | FBW7 act | GPR151 confirm | GPR119 ag
CN1CCN(C(=O)c2ccc3c(c2)NC(=O)C(CSCc2ccccc2Cl)N3)CC1 (centres undefined) | 10.3 | 11.3 | 0.4 | 0.4 | · | ·
CCCN1Cc2cccc(C(=O)O)c2C1=O | 16.6 | 2.4 | 1.0 | 0.7 | · | ·
C=CCN(c1ccc(C(=O)Nc2ccc(Cl)cc2)cc1)S(C)(=O)=O | 10.2 | 11.4 | 9.2* | 0.2 | 2.7 | 15.5
C[C@H]1/C=C/CC(=O)OC[C@H](C)C(=O)N2CCC[C@H]2C(=O)OC1 | 10.3 | · | -1.7 | 0.1 | · | ·
CCCNC(=O)CSc1nccn1Cc1ccc(F)cc1 | -10.4 | -4.2 | 5.7* | 0.0 | 1.4 | 10.7
Cc1cccc(-c2ocnc2C(=O)NCCCn2ccnc2)c1 | 17.5 | 6.6 | -0.4 | 0.4 | · | ·
CC[C@H](C)[C@@H]1NC(=O)[C@H]2CN(C(=O)c3cc(Cl)cc(Cl)c3)CCN2C1=O | -19.3 | 4.6 | 0.3 | 0.0 | · | ·
O=[N+]([O-])c1ccccc1S(=O)(=O)NCc1ccco1 | 14.2 | -23.2 | 7.1* | 0.5 | 0.0 | 12.6
CCC(C)c1ccc(NC(=O)CN(C)CC(=O)Nc2cccc(OC)c2)cc1 (centres undefined) | 33.0 | -1.0 | 6.1* | -0.3 | 0.5 | -3.1
COC(=O)c1ccccc1NC(=O)Nc1ccc(Br)cc1Cl | -8.1 | 8.6 | 5.9* | -0.1 | 0.4 | 8.6
COC(=O)C1=C(C(=O)OC)[C@@H]2N(C)c3ccccc3[C@@]23CCC(=O)N(CCCOC(C)C)C3=N1 | -4.2 | · | 7.2* | 0.1 | -0.9 | -6.9
CSc1nc(N)nc(SCC(=O)Nc2ccc(Cl)cc2)c1C#N | -7.4 | 3.4 | 11.2* | -0.2 | -0.2 | -0.4
COc1ccc(-n2nc3c(c2NC(=O)c2ccc(C)cc2)CS(=O)(=O)C3)cc1 | -2.4 | 6.5 | 5.4* | 0.1 | 0.6 | 4.3
CCc1nc2ccccc2c2nn(CC(=O)N3CCOCC3)c(=O)n12 | -6.0 | -4.9 | 6.6* | -0.1 | 0.0 | 2.3
COc1cccc(-n2c(SCC(=O)N3CCc4ccccc43)nnc2-c2cccnc2)c1 | -0.4 | 2.5 | -0.2 | -0.1 | · | ·
CCOC(=O)c1c(NC(=O)CC)sc2c1CCCC2 | -6.0 | 7.9 | 5.1* | -0.1 | 0.1 | 2.3
Cn1c(=O)c2c(nc(OCc3ccc4c(c3)OCO4)n2Cc2ccccc2)n(C)c1=O | 11.0 | 0.0 | 1.3 | 0.6 | · | ·
O=C(c1ccccc1[N+](=O)[O-])N1CCN(Cc2ccc3c(c2)OCO3)CC1 | -7.5 | 1.3 | 0.3 | 0.2 | · | ·
CC(=O)Nc1ccc(Nc2cc(C)nc(NCCCN3CCCC3=O)n2)cc1 | 7.7 | -5.3 | 5.6* | -0.2 | -0.8 | -8.1
Cc1ccc(CN2CCNC(=O)C2CC(=O)N2CCCN(Cc3ccccn3)CC2)o1 (centres undefined) | 12.8 | -0.8 | 5.6* | -0.2 | 0.3 | 1.5
O=C(CCCCCn1c(SCC(=O)c2ccc(Br)cc2)nc2ccccc2c1=O)NCC1CCCO1 (centres undefined) | 8.2 | 0.1 | 0.4 | 0.2 | · | ·
O=S(=O)(NC1CCN(Cc2ccccc2)CC1)c1ccc(F)c(F)c1 | 13.7 | 7.7 | 7.1* | 0.7 | 0.9 | -2.7
